Test results taken from PubChem BioAssay AID624330 (Southern Research Specialized Biocontainment Screening …, 2012).
The whole screen tested about 340,000 compounds, of which about 2,100 (0.62%) were called active.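 How the source made its calls: active means first-screen hits whose inhibition reached a set limit at any dose in the follow-up dose series; inconclusive means inhibition above the set first-screen limit but never retested; inactive means the rest.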 A selection follows. Results with a measured potency or affinity are listed apart.

These molecules were tested against Rac GTPase-activating protein 1 (Homo sapiens) (UniProt Q9H0H5) (assay: MgcRacGAP GTPase-activating activity inhibitors, confirmation, biochemical, ADP Hunter fluorescence, primary and confirmatory (AID 624330;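 further: fluorescence reports GDP produced by GAP-driven GTP hydrolysis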)). Conditions: MgcRacGAP-stimulated Rac1 GTP hydrolysis, at 30 µM, active compounds read high, GST-tagged Rac1 F28L mutant substrate.
Rac GTPase-activating protein 1 (Homo sapiens), sequence (Q9H0H5 whole entry, looked up): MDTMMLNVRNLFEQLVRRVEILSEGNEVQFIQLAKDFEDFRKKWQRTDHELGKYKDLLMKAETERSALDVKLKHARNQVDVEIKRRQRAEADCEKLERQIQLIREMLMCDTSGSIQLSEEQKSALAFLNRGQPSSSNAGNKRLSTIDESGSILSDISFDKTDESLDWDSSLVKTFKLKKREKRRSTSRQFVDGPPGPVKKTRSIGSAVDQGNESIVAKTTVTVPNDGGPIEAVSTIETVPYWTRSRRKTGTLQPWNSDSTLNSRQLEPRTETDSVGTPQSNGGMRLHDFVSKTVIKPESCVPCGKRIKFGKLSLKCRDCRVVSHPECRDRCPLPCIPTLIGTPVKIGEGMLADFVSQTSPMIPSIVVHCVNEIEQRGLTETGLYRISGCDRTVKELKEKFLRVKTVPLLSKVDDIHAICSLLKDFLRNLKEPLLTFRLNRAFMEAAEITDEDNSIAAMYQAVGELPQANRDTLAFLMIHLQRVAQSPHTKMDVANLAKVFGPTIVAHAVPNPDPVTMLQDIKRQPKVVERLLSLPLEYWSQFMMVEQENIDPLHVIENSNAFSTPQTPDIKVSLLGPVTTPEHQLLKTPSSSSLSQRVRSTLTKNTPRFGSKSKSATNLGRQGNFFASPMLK

inhibition, inactive:
O=C(Nc1nccs1)C1CCCN1/C=C/C(=O)C(F)(F)F (stereo not given) -1.71%, C=CCNC(=O)c1n[nH]c2c1CC(C(C)(C)CC)CC2 (stereo not given) 8.27%, CCN(Cc1ccccc1)C(=O)C1CCC(CNc2c(N3CCOCC3)c(=O)c2=O)CC1 (stereo not given) 4.88%, C=CCN1CCN(C(=O)c2cc3c(s2)CCC(CC)C3)CC1 (stereo not given) 5%, COCCn1c(SCC(=O)Nc2ccc3c(c2)OCCO3)nc2c(c1=O)SC(C)C2 (stereo not given) 8.12%, CCN1C(=O)[C@H]2[C@@H](c3ccc(C)cc3)N3C(=O)N(c4ccc(OC)cc4)C(=O)[C@@]3(Cc3ccc(Cl)cc3)[C@H]2C1=O -2.48%, C/C(CC(=O)Nc1ccc(N(C)C)cc1)=N\NC(=O)c1ccc(Cl)cc1Cl 21.9%, C/C(CC(=O)Nc1ccc2c(c1)OCCO2)=N\NC(=O)c1ccc([N+](=O)[O-])cc1Cl 9.05%, Cc1ccc(-c2cc(C(=O)Nc3ccc(S(=O)(=O)Nc4onc(C)c4C)cc3)[nH]n2)c(O)c1 -1.18%, C#CCOCCOCCOCCNc1nc(N2CCOCC2)nc(N2CCN(C(=O)[C@H](Cc3ccc(O)cc3)n3cc([C@@H](N)C(C)CC)nn3)CC2)n1 (stereo not given in full) 8.21%, COc1cccc(CN(C)Cc2c(O)ccc3ccccc23)c1 3.54%, COc1ccc(CN(C)Cc2c(O)ccc3ccccc23)cc1 9.58%, CN(C)Cc1c(O)ccc2ccccc12 7.54%, CCN(Cc1ccncc1)Cc1c(O)ccc2ccccc12 15.9%, COc1ccc(/C(N)=N/OC(=O)Cc2cccs2)cc1 5.03%, CCOC(=O)C(N=Nc1nn[nH]n1)C(C)=O (stereo not given) 14.3%, CC(=O)Nc1c(F)cc(Br)cc1F 7.06%, COCCN(C(=O)c1ccccc1)c1nnc(-c2cccnc2)s1 3.74%, C=CCn1c(=O)/c(=C/c2ccc(Cl)cc2)s/c1=C(\C#N)c1nnc2n1CCCCC2 0.47%, C=CCn1c(=O)/c(=C/c2ccc(Cl)cc2)s/c1=C(/C#N)c1nnc2n1CCCCC2 3.92%, CN1CCN(Cc2nnc(-c3ccccc3)o2)CC1 7.8%, CC1=CC(C2CC(=O)N(c3ccc(C)cc3)C2=O)CC2C(=O)N(c3ccc(C)cc3)C(=O)C12 (stereo not given) 1.51%, Cn1cc(Br)c(-c2cccc(N3C(=O)CC(C)(C)CC3=O)c2)n1 9.36%, Cc1cccc(-n2nc3c(c2NC(=O)CCCl)CSC3)c1 9.59%, Cc1ccc(-n2ncc(C(=O)Nc3cc(Cl)cc(Cl)c3)c2C2CCNCC2)cc1C 10.4%, COc1ccc(CSc2nncn2N)cc1[N+](=O)[O-] 2.61%, OCC1CCCN(C(=S)Nc2ccc(Oc3ccccc3)cc2)C1 (stereo not given) 11.8%, CC(=O)c1ccc(NC(=S)N2CCCC(CO)C2)cc1 (stereo not given) 9.07%, Cc1ccccc1NC(=O)c1cccc2c1C(=O)N(C1CCCCC1)C2 6.92%, CCCC(=O)Nc1cc(OC)c(OC)cc1C(=O)O 0.59%, COc1cc2ccc(NC(C)=O)cc2cc1OC -17.4%, COc1cc(NC(=O)c2cnc(NCc3ccccc3)nc2C)cc(OC)c1OC 10.3%, COc1cc(Cc2nccc3cc(OC)c(OC)cc23)c(NC(C)=O)cc1OC 8.79%, CCOC(=O)[C@@H]1[C@H]2COc3ccccc3[C@@H]2N2C(=O)N(c3cccc(Cl)c3)C(=O)[C@@]12C 7.95%, O=C(CCC(=O)Nc1ccc(F)cc1)N/N=C/c1cccnc1 7.44%, Cc1ccnc(NS(=O)(=O)c2ccc(NC(=O)c3snnc3C)cc2)n1 15.1%, c1ccc2c(c1)CCN(CCCNc1nc3ccccc3n3cnnc13)C2 5.26%, Cc1ccc(S(=O)(=O)Nc2nc(C)cc(NN)n2)cc1 0.61%, COc1cc(C)nc(NS(=O)(=O)c2ccc(C)cc2)n1 5.36%, COC(=O)c1ccsc1NC(=O)c1ccc2c(c1)OCCO2 0.64%, O=C(CCCN=C1NS(=O)(=O)c2ccccc21)OCC(=O)c1ccc(F)cc1 3.32%, Cc1cc(C(F)F)nn1CC(=O)NCc1ccc(Cl)cc1Cl 6.89%, COc1cc2[nH]c(=S)n(CCCN3CCOCC3)c(=O)c2cc1OC 12.7%, CCCSc1nc2cc(OC)c(OC)cc2c(=N)n1CCCN1CCOCC1 20.6%, Fc1cc2[nH]c(=S)[nH]c2c(Br)c1N1CCSCC1 8.85%, O=C(N/N=C/c1cccc(O)c1)c1csc2ccccc12 -6.14%, O=C(N/N=C/c1ccccc1)c1cccc2ccccc12 7.64%, C/C(=N\NC(=O)c1csc2ccccc12)c1ccc(O)cc1 26.2%, O=C(N/N=C/c1ccccc1O)c1cccc2ccccc12 11.8%, Cc1ccc(/C=N/NC(=O)c2csc3c2CCCC3)cc1 7.82%, O=C(N/N=C/c1cccc(F)c1)c1csc2c1CCCC2 11.6%, Cc1cc(S(=O)(=O)N2CC(=O)N(CCc3ccccc3)C(=O)C2)ccc1F 12.6%, CCC(C)N(CCNC(=O)c1ccc2c(c1)NC(=O)c1ccccc1S2)C1CCCCC1 (stereo not given) 3.06%, COc1ccc(C(=O)CN2C(=O)NC3(CCCc4ccccc43)C2=O)c(OC)c1 (stereo not given) 2.84%, CN(C(=O)CSc1nnc(-c2cccc(F)c2)n1N)C1CCS(=O)(=O)C1 (stereo not given) 3.77%, Cc1csc(=O)n1CC(=O)OCC(=O)c1c(N)n(CC(C)C)c(=O)n(C)c1=O -0.27%, Cc1nc2ccccc2c(-c2ccccc2)c1CC(=O)O 5.79%, Cc1nc2ccccc2n1CC(=O)c1ccccc1 15.2%, COc1ccccc1OCC(=O)NCC1CCCN(C(=O)c2cccc(C)c2)C1 (stereo not given) 12.2%, Cc1cc(O)cc2c(=O)c3ccccc3sc12 8.36%, CCN(CC)CCNc1ccc(CO)c2sc3ccccc3c(=O)c12 16.6%, COc1ccc2sc3ccccc3c(=O)c2c1OC 2.12%, CN(C)CCNC(=O)c1cc2sc3ccccc3c2s1 11.4%, CCN(CC)CCNc1ccc(CO)c2oc3cc(Cl)ccc3c(=O)c12 4.45%, O=c1c2ccccc2sc2c(CO)ccc(NCCN3CCCCC3)c12 27.3%, CN(C)CCNc1ccc(Cl)cc1[N+](=O)[O-] -0.93%, CCN(CC)CCNc1ccc(CO)c2oc3ccccc3c(=O)c12 16.8%, Nn1c(SCC(=O)NCCC2=CCCCC2)nnc1C(F)(F)F 9.95%, Cc1cccc(NC(=O)CSc2nnc(C)n2Cc2ccccc2)c1 -8.45%, O=C(NCCc1nc(-c2ccccc2)cs1)c1ccc(Br)cc1 -0.49%, CC(=O)N(Nc1ccccc1)c1ccccc1 -0.89%, COc1ccc(C=C2C=C(C(C)(C)C)C(=O)C(C(C)(C)C)=C2)cc1OC 15.6%, CC(=O)OCCCN1c2ccccc2Nc2nnc(-c3ccccc3)cc21 6.92%, CCCCc1ccc(NC(=O)c2ccc(N(C)S(C)(=O)=O)cc2)cc1 -2.51%, CCN(CC)CCNc1cccc2sc3ccccc3c(=O)c12 19.4%, CCN(CC)CCNc1ccc(Cl)cc1[N+](=O)[O-] 4.03%, C#CCOCCOCCOCCNc1nc(N2CCN(C(=O)[C@H]([C@@H](C)CC)n3cc(CCCN=C(N)N)nn3)CC2)nc(N2CCN(C(=O)[C@H](CCCCN)n3cc(CCC(=O)O)nn3)CC2)n1 -4.54%, CC(=O)Nc1ccc(N2CCN(Cc3ccccc3)CC2)cc1 11.2%, O=C(CN1CCN(Cc2ccc(F)cc2)CC1)NCc1ccccc1 9.4%, O=C(CCS(=O)(=O)c1ccc(F)cc1)Nc1ccc(N2CCN(Cc3ccccc3)CC2)cc1 3.53%, CCOc1ccc(CNc2ccc(N3CCN(Cc4ccccc4)CC3)cc2)cc1 30.8%, Cc1ccc(NC(=O)c2ccccc2Cl)cc1-n1cnnn1 3.88%, CCOc1ccc(S(=O)(=O)NN2Cc3ccccc3C2=N)cc1 7.55%, COc1ccc(OC)c(S(=O)(=O)N(C)CC(=O)N2CCN(c3ccc(F)cc3)CC2)c1 5.44%, Cc1cc(C(=O)NC2CCCC2)on1 2.61%, COc1ccc2c(c1)C(=NNC(=O)c1ccccn1)c1cc(OC)ccc1-2 12.9%, CCOc1ccc2c(c1)C(=NNC(=O)c1ccccn1)c1cc(OCC)ccc1-2 -24.9%, Cc1cc(C)n(C(=O)CNc2cccc(Cl)c2C)n1 5.52%, N#CC1(Nc2ccc(Br)cc2)CCCC1 2.57%, Cc1ccc(NC2(C#N)CCCC2)cc1 4.1%, COc1ccc(C(CNC(=O)c2ccc(S(=O)(=O)N(C)C)cc2)N2CCCC2)cc1 (stereo not given) -5.33%, N#CC1(NC(=O)CSc2nnc3n2CCCCC3)CCCCC1 4.53%, CC(NC(=O)COC(=O)c1ccc(S(=O)(=O)N2CCOCC2)cc1)c1ccccc1 (stereo not given) -3.85%, Cc1c(NC(=O)Cc2cccs2)cccc1[N+](=O)[O-] 6.13%, Oc1cccc(/C=N/Nc2cc(N3CCOCC3)nc(N3CCOCC3)n2)c1 18.3%, Cc1cccc(/C=N/Nc2cc(N3CCOCC3)nc(N3CCOCC3)n2)c1 -20.8%, Oc1ccccc1/C=N/Nc1cc(N2CCCC2)nc(N2CCCC2)n1 -4.19%, Oc1ccc(/C=N/Nc2cc(N3CCCC3)nc(N3CCCC3)n2)cc1 7.45%, CC(C)c1ccc(/C=N/Nc2cc(N3CCOCC3)nc(N3CCOCC3)n2)cc1 2.24%, Oc1ccc(/C=N/Nc2cc(N3CCCC3)nc(N3CCCC3)n2)cc1O 23.7%
